Paper PMC7862700, “An all-to-all approach to the identification of sequence-specific readers for epigenetic DNA modifications on cytosine”

Experiments:
Assay in all cases: DAPPL (digital affinity profiling via proximity ligation, sequencing); 10 mM Tris-HCl pH 7.5, 50 mM NaCl, 1 mM DTT, 4% glycerol, room temperature, 30 min; GST-TFs on glutathione beads, 16-mer random dsDNA library, 0.1% formaldehyde crosslink after washing; high values mean tight binding
Settings in all cases: protein: recombinant; tags: N-terminal GST; dsDNA, one strand shown
FLI1 = target: T1, FLI1 (Homo sapiens, UniProt Q01543 1-452)
T1 sequence: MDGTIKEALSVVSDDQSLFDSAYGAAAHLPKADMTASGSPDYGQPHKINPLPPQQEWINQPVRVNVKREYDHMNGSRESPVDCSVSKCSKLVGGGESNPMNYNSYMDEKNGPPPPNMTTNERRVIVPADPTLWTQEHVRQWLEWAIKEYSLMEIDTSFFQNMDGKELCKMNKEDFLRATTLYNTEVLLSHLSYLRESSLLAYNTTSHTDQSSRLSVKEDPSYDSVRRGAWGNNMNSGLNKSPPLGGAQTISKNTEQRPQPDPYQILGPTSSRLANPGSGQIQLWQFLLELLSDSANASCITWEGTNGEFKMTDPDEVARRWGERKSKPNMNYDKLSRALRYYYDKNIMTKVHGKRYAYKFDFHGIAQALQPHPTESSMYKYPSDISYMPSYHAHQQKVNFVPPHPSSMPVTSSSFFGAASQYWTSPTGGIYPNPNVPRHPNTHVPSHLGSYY
Method in brief: (§1)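 Each value of binding signal is a hexamer's read frequency for a factor divided by the same hexamer's frequency in the tag-only sample. Barcoded, bead-captured GST fusions of human transcription factors made in yeast were pooled with that sample and incubated with 200 nmole of a random double-stranded 16-mer DNA library in Tris/NaCl/DTT/glycerol buffer at room temperature for 30 min. Washing, 0.1% formaldehyde crosslinking, proximity ligation, PCR and Illumina NextSeq500 sequencing followed.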

ELK1 = target: T2, ELK1 (Homo sapiens, UniProt P19419 1-428)
T2 sequence: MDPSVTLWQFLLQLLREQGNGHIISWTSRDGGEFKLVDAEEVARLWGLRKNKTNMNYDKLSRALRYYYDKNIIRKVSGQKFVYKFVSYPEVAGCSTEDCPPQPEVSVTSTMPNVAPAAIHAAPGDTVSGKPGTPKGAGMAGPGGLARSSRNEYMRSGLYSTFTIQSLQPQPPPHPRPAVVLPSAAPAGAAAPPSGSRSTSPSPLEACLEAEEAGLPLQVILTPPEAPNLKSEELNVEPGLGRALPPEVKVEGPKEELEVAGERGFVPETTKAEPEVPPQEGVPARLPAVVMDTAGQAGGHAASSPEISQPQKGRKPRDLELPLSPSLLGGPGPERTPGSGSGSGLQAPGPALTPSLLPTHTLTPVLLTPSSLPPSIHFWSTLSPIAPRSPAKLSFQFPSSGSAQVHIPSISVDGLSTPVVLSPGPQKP
Method in brief: as §1

GABPA = target: T3, GABPA (Homo sapiens, UniProt Q06546 1-454)
T3 sequence: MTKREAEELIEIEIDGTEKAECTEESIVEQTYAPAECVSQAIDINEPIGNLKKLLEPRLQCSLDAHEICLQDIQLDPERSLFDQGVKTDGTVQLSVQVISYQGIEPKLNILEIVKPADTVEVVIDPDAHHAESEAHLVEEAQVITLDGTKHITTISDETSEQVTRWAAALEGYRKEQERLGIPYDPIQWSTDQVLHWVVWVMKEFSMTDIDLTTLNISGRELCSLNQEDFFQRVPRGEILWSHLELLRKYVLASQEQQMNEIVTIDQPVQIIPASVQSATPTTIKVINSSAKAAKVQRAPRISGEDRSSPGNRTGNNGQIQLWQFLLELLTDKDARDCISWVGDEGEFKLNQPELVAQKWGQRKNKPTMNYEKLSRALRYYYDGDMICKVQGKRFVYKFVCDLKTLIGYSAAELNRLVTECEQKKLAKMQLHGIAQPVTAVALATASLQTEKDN
Method in brief: as §1

ERG = target: T4, ERG (Homo sapiens, UniProt P11308 1-479)
T4 sequence: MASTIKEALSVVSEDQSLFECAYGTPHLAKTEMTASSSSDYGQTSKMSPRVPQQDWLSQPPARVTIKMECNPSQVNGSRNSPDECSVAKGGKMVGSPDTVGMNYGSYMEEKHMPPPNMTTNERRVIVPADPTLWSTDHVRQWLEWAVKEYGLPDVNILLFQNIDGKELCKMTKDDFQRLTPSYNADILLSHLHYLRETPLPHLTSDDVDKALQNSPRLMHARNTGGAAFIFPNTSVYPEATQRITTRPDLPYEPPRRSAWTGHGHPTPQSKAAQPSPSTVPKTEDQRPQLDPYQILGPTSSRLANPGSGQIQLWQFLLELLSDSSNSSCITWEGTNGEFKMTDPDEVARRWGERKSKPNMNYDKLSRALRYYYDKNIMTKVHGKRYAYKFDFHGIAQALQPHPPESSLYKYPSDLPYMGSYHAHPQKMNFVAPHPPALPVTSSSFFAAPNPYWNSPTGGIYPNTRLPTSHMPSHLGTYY
Method in brief: as §1

ELF1 = ELF1 (Homo sapiens, UniProt P32519 1-619)
Method in brief: as §1

EHF = target: T5, EHF (Homo sapiens, UniProt Q9NZC4 1-300)
T5 sequence: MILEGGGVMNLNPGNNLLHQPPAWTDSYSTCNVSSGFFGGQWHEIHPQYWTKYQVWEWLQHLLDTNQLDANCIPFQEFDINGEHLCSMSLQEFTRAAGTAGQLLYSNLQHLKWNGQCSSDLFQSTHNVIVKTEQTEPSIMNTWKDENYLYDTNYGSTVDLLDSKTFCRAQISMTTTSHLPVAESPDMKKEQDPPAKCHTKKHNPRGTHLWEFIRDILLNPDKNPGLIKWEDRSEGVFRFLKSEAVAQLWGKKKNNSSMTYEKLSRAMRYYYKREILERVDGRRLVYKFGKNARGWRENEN
Method in brief: as §1

SPI1 = SPI1 (Homo sapiens, UniProt P17947 1-270)
Method in brief: as §1

SPIB = SPIB (Homo sapiens, UniProt Q01892 1-262)
Method in brief: as §1

ELK3 = target: T6, ELK3 (Homo sapiens, UniProt P41970 1-407)
T6 sequence: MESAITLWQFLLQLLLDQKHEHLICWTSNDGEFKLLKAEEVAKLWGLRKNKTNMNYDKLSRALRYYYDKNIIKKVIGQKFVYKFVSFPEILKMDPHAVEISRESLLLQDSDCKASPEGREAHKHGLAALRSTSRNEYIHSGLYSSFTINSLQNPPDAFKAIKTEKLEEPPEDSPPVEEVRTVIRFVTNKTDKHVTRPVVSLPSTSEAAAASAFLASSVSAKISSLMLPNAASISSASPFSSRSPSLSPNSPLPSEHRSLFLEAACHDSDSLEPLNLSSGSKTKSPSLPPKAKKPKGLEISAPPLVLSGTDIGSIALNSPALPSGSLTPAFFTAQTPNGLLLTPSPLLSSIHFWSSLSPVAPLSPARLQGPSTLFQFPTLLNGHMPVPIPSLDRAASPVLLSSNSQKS
Method in brief: as §1

FEV = target: T7, FEV (Homo sapiens, UniProt Q99581 1-238)
T7 sequence: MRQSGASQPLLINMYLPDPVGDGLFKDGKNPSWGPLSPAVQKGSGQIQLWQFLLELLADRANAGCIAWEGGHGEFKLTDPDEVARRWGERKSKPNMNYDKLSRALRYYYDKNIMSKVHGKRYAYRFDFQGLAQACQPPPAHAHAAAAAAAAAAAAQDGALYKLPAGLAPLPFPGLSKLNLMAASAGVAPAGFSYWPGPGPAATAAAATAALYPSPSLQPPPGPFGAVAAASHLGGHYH
Method in brief: as §1

ETV5 = ETV5 (Homo sapiens, UniProt P41161 1-510)
Method in brief: as §1

SPIC = target: T8, SPIC (Homo sapiens, UniProt Q8N5J4 1-248)
T8 sequence: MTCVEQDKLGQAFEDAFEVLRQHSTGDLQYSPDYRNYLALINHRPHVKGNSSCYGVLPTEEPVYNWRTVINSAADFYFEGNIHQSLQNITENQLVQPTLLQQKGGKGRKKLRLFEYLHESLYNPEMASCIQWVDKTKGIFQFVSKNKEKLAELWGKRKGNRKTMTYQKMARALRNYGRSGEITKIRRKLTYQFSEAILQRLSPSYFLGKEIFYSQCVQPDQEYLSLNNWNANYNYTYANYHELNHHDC
Method in brief: as §1

ELF4 = ELF4 (Homo sapiens, UniProt Q99607 1-663)
Method in brief: as §1

ELK4 = target: T9, ELK4 (Homo sapiens, UniProt P28324-2 1-405)
T9 sequence: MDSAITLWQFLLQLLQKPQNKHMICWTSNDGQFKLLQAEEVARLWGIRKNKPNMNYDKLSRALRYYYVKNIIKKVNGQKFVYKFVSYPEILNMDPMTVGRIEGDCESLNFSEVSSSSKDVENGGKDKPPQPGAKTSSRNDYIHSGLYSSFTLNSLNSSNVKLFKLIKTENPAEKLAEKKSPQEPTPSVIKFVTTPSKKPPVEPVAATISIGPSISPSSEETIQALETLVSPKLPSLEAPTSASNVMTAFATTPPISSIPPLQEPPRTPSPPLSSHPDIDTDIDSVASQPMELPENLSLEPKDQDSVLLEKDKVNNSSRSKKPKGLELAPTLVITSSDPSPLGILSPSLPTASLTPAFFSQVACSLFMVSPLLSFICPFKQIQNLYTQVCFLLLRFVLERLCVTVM
Method in brief: as §1

ETV2 = target: T10, ETV2 (Homo sapiens, UniProt O00321 1-342)
T10 sequence: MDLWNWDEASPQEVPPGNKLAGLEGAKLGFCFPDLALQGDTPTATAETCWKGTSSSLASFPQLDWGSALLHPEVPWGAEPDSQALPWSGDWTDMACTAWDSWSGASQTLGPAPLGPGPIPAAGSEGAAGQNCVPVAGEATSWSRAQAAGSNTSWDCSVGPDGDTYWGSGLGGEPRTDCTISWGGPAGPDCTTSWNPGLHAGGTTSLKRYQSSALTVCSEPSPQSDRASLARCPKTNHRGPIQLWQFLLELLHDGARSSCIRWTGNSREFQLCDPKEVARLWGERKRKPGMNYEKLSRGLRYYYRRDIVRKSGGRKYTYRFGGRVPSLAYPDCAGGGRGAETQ
Method in brief: as §1

ELF3 = target: T11, ELF3 (Homo sapiens, UniProt P78545 1-371)
T11 sequence: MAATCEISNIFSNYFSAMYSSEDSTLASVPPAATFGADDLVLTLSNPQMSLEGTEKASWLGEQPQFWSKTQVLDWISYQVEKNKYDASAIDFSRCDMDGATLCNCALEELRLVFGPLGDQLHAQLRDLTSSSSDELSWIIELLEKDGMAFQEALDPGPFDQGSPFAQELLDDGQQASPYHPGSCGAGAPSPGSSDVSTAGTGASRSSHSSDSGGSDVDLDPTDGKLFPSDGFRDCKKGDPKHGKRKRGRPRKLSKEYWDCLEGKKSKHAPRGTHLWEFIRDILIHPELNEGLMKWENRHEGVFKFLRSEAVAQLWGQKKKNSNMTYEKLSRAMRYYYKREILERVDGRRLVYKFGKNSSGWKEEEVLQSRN
Method in brief: as §1

ETV1 = ETV1 (Homo sapiens, UniProt P50549 1-477)
Method in brief: as §1

CRX = CRX (Homo sapiens, UniProt O43186 1-299)
Method in brief: as §1

ETV5, sequence (P41161 whole entry): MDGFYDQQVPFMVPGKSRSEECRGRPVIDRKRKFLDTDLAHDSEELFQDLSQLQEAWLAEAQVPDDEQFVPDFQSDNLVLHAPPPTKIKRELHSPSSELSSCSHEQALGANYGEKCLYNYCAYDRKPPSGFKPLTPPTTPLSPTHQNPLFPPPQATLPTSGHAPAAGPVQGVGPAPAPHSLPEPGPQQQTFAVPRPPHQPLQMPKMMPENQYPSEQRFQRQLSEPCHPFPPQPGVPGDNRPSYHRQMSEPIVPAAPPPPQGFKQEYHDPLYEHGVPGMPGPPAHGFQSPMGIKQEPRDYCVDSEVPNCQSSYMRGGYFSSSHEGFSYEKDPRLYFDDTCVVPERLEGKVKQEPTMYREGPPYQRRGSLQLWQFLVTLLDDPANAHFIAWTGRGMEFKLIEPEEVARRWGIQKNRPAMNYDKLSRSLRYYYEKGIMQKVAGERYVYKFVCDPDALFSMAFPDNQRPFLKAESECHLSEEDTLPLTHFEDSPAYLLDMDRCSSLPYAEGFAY
SPIB, sequence (Q01892 whole entry): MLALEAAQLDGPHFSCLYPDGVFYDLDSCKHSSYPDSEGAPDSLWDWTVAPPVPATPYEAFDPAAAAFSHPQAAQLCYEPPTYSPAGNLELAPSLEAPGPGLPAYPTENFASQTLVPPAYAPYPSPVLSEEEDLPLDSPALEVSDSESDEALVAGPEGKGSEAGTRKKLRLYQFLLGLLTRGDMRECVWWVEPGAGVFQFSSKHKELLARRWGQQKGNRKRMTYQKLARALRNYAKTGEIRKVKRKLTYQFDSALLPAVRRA
ETV1, sequence (P50549 whole entry): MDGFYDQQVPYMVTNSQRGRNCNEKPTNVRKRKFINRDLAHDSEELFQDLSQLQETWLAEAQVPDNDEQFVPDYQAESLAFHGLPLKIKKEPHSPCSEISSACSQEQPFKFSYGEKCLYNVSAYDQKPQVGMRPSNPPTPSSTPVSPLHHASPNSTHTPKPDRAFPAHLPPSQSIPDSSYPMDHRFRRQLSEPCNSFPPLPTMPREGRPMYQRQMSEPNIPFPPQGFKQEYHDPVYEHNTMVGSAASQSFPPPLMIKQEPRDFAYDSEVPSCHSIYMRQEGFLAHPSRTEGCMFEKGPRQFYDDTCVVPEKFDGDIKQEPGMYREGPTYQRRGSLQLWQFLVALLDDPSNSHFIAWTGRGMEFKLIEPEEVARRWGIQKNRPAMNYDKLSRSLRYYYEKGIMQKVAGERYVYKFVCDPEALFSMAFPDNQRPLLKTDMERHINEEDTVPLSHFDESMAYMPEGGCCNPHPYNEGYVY
ELF4, sequence (Q99607 whole entry): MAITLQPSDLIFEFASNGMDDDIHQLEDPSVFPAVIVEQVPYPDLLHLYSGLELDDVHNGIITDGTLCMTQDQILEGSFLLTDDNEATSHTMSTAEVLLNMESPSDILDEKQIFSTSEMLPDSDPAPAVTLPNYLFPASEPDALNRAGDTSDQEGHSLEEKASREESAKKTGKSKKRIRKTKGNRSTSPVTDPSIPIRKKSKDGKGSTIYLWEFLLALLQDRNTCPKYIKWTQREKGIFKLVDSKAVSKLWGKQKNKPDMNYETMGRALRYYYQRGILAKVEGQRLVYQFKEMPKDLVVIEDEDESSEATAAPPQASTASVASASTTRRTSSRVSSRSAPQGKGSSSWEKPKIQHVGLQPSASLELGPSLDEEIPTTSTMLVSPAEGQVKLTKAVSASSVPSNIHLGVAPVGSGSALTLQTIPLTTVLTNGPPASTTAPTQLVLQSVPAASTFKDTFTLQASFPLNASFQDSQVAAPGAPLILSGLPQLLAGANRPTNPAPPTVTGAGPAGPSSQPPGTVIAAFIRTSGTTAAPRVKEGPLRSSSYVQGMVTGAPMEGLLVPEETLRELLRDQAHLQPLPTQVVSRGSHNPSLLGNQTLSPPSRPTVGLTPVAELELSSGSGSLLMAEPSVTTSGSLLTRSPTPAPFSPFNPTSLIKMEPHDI
ELF1, sequence (P32519 whole entry): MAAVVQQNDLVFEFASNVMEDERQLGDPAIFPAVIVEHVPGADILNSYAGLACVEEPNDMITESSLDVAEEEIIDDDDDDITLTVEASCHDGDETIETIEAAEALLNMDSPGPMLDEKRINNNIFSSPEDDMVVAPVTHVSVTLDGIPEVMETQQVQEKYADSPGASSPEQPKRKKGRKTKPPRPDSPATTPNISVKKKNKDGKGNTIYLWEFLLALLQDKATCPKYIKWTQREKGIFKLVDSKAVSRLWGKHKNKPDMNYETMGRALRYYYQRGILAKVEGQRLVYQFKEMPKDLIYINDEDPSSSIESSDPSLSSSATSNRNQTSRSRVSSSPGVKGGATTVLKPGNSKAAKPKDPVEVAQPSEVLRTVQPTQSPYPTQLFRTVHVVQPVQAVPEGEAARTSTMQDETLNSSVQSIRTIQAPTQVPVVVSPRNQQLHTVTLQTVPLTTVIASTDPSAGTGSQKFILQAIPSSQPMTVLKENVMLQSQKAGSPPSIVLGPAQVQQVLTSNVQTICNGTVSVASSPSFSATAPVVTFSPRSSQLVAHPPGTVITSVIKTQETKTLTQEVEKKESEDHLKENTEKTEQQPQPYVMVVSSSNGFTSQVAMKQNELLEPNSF
CRX, sequence (O43186 whole entry): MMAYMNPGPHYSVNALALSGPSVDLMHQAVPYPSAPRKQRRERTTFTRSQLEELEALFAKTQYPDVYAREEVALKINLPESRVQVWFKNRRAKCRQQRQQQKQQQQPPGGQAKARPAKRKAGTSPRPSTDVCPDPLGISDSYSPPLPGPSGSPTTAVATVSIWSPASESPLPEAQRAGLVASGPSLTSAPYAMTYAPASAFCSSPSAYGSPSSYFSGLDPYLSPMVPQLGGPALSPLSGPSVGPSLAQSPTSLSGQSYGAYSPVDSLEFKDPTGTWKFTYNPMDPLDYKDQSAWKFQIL

Sequence	binding signal (FLI1)	binding signal (ELK1)	binding signal (GABPA)	binding signal (ERG)	binding signal (ELF1)	binding signal (EHF)	binding signal (SPI1)	binding signal (SPIB)	binding signal (ELK3)	binding signal (FEV)	binding signal (ETV5)	binding signal (SPIC)	binding signal (ELF4)	binding signal (ELK4)	binding signal (ETV2)	binding signal (ELF3)	binding signal (ETV1)	binding signal (CRX)
GTATAC	1.28 fold enrichment (6-mer frequency, TF over GST control)	1.3 fold enrichment (6-mer frequency, TF over GST control)	1.32 fold enrichment (6-mer frequency, TF over GST control)	1.24 fold enrichment (6-mer frequency, TF over GST control)	1.18 fold enrichment (6-mer frequency, TF over GST control)	1.22 fold enrichment (6-mer frequency, TF over GST control)	1.18 fold enrichment (6-mer frequency, TF over GST control)	1.27 fold enrichment (6-mer frequency, TF over GST control)	1.28 fold enrichment (6-mer frequency, TF over GST control)	1.2 fold enrichment (6-mer frequency, TF over GST control)	1.24 fold enrichment (6-mer frequency, TF over GST control)	1.2 fold enrichment (6-mer frequency, TF over GST control)	1.3 fold enrichment (6-mer frequency, TF over GST control)	1.29 fold enrichment (6-mer frequency, TF over GST control)	1.1 fold enrichment (6-mer frequency, TF over GST control)	1.18 fold enrichment (6-mer frequency, TF over GST control)	1.31 fold enrichment (6-mer frequency, TF over GST control)	–
GTAATG	1.07 fold enrichment (6-mer frequency, TF over GST control)	1.07 fold enrichment (6-mer frequency, TF over GST control)	1.16 fold enrichment (6-mer frequency, TF over GST control)	1.05 fold enrichment (6-mer frequency, TF over GST control)	1.11 fold enrichment (6-mer frequency, TF over GST control)	1.12 fold enrichment (6-mer frequency, TF over GST control)	–	1.06 fold enrichment (6-mer frequency, TF over GST control)	1.03 fold enrichment (6-mer frequency, TF over GST control)	1.03 fold enrichment (6-mer frequency, TF over GST control)	1.09 fold enrichment (6-mer frequency, TF over GST control)	1.02 fold enrichment (6-mer frequency, TF over GST control)	1.08 fold enrichment (6-mer frequency, TF over GST control)	1.09 fold enrichment (6-mer frequency, TF over GST control)	1.04 fold enrichment (6-mer frequency, TF over GST control)	1.14 fold enrichment (6-mer frequency, TF over GST control)	1.22 fold enrichment (6-mer frequency, TF over GST control)	1 fold enrichment (6-mer frequency, TF over GST control)
